This passage reports morphology score and SARS-CoV-2 infection rate results from the supplement of paper PMC13380429.

In experiment [1] the test system is Vero E6 infected with SARS-CoV-2. In words: morphology score (similarity to uninfected cells); higher = more like uninfected cells. The note with it: 24 h.
Experiment [2] has the same test system. The experiment is described as follows: SARS-CoV-2 infection rate relative to infected DMSO; higher = more infection, active = 60 or less. The note with it: 24 h.

In experiment [1], `O=P1(NCCCl)OCCCN1CCCl` (stereo not given) [ifosfamide] (10 µM) displayed a morphology score of 0.188. Besides, the SARS-CoV-2 infection rate in experiment [2] was 97.5% (inactive).

In experiment [1], `O=C(NC1CCC1)c1ccc(C#Cc2cccc(F)c2)nc1` (10 µM) displayed a morphology score of 0.0178. Moreover, in experiment [2], the SARS-CoV-2 infection rate was 99% (inactive).

For the compound `CC[C@H](C)C(=O)O[C@H]1C[C@H](O)C=C2C=C[C@H](C)[C@H](CC[C@@H](O)C[C@@H](O)CC(=O)O)[C@H]21` (10 µM), the morphology score in experiment [1] worked out at 0.0616. For the same compound, the SARS-CoV-2 infection rate in experiment [2] was 106% (inactive).

`CCC[N+]12[C@H](O)[C@@H](CC)[C@@H]3C[C@H]1[C@@H]1N(C)c4ccccc4[C@]14C[C@H]2[C@@H]3[C@H]4O` [neo-gilurytmal] (10 µM) had a morphology score in experiment [1] of -0.0363. Besides, in experiment [2], the SARS-CoV-2 infection rate was 116% (inactive).

Consider `COc1ccc(S(=O)(=O)N2c3ccc(Cl)cc3[C@](O)(c3ccccc3Cl)[C@@H]2C(=O)N2CCC[C@H]2C(N)=O)cc1OC` [relcovaptan] (10 µM), for which the morphology score in experiment [1] is -0.0372. Besides, the SARS-CoV-2 infection rate in experiment [2] is 106% (inactive).

For the compound `Cl/C=C\C[N+]12CN3CN(CN(C3)C1)C2` [1-((Z)-3-chloroallyl)-1,3,5,7-tetraazaadamantan-1-ium] (10 µM), the morphology score in experiment [1] was found to be 0.0348. Also, the SARS-CoV-2 infection rate in experiment [2] is 99% (inactive).

On to `CCN(CC)CCCCN1c2ccccc2Oc2ccc(Cl)cc21` (0.833333 µM), for which the morphology score in experiment [1] was 0.331. The SARS-CoV-2 infection rate in experiment [2] was 93% (inactive).

The compound `CC(C)(C)c1ccc(-c2nc3c(N4CCN(Cc5ccc6nccnc6c5)CC4)cccc3[nH]2)cc1` (0.833333 µM) registered a morphology score in experiment [1] of 0.0532. Besides, the SARS-CoV-2 infection rate in experiment [2] is 102% (inactive).

In the case of `N=C1NC(=O)/C(=C/c2ccc(O)cc2)S1` [mirin] (10 µM), the morphology score in experiment [1] was -0.0277. Also, the SARS-CoV-2 infection rate in experiment [2] was 112% (inactive).

Consider `Nc1nc(NCCc2ccc(O)cc2)nc2nc(-c3ccco3)nn12` (10 µM), for which the morphology score in experiment [1] was -0.0969. The SARS-CoV-2 infection rate in experiment [2] is 111% (inactive).

For the compound `CC(C[N+](C)(C)C)OC(N)=O` (stereo not given) [bethanechol] (10 µM), the morphology score in experiment [1] was 0.0417. The SARS-CoV-2 infection rate in experiment [2] is 106% (inactive).

For `Nc1ncnc(Nc2ccc(Cl)cc2)n1` [chlorazanil] (10 µM), in experiment [1], the morphology score is 0.133. In addition, the SARS-CoV-2 infection rate in experiment [2] is 106% (inactive).

`C[C@@H]1CCN(C(=O)CC#N)C[C@@H]1N(C)c1ncnc2[nH]ccc12` (10 µM): the morphology score in experiment [1] was found to be 0.281. In experiment [2], the SARS-CoV-2 infection rate was 106% (inactive).

Take `O=S(=O)(c1cccc2c(O)nccc12)N1CCCNCC1` [hydroxyfasudil] (10 µM): in experiment [1], the morphology score is 0.355. In addition, the SARS-CoV-2 infection rate in experiment [2] was 108% (inactive).

`C[C@]12CC[C@@H]3c4ccc(OS(=O)(=O)O)cc4CC[C@H]3[C@@H]1CCC2=O` [estropipate] (10 µM): the morphology score in experiment [1] worked out at 0.227. In addition, in experiment [2], the SARS-CoV-2 infection rate was 99% (inactive).

On to `CCn1c(=O)n(C2=C(CO)CN(CC3CCCCCCC3)CC2)c2ccccc21` [trap-101] (10 µM), for which the morphology score in experiment [1] was -0.109. Moreover, the SARS-CoV-2 infection rate in experiment [2] is 103% (inactive).

In turn, `c1cc(Cc2cnc[nH]2)ccn1` [immethridine] (10 µM) registered a morphology score in experiment [1] of 0.158. Further, the SARS-CoV-2 infection rate in experiment [2] is 109% (inactive).

`NCCCC[C@@H]1NC(=O)[C@@H](Cc2c[nH]c3ccccc23)NC(=O)[C@H](c2ccccc2)NC(=O)[C@@H]2C[C@@H](OC(=O)NCCN)CN2C(=O)[C@H](Cc2ccccc2)NC(=O)[C@H](Cc2ccc(OCc3ccccc3)cc2)NC1=O` [pasireotide] (10 µM) returned a morphology score in experiment [1] of -0.0469. Besides, the SARS-CoV-2 infection rate in experiment [2] is 104% (inactive).

`Cc1cc(O)ccc1Cl` [chlorocresol] (10 µM) yielded a morphology score in experiment [1] of 0.0498. Further, the SARS-CoV-2 infection rate in experiment [2] was 95.5% (inactive).

With `C[C@@H](Oc1cc(-n2cnc3ccc(CN4CCN(C)CC4)cc32)sc1C(N)=O)c1ccccc1C(F)(F)F` (0.833333 µM), the morphology score in experiment [1] was determined as 0.0643. Also, in experiment [2], the SARS-CoV-2 infection rate is 94% (inactive).

Regarding `O=C(Nc1cccnc1)c1cc(-c2ccnc(F)c2)ccc1OCc1ccccc1` (10 µM), the morphology score in experiment [1] was -0.0646. For the same compound, the SARS-CoV-2 infection rate in experiment [2] is 114% (inactive).

On to `CN(C)CC/C=C1\c2ccccc2CSc2ccccc21` [dosulepin] (10 µM), for which the morphology score in experiment [1] is 0.188. For the same compound, the SARS-CoV-2 infection rate in experiment [2] is 99.5% (inactive).

Turning to `N[C@H]1C[C@@H]1c1ccccc1` (racemic) [tranylcypromine] (10 µM), in experiment [1], the morphology score turned out to be 0.0679. Also, the SARS-CoV-2 infection rate in experiment [2] is 114% (inactive).

The compound `CCSc1ccc2c(c1)N(CCCN1CCN(C)CC1)c1ccccc1S2` [thiethylperazine] (10 µM) had a morphology score in experiment [1] of 0.722. In addition, in experiment [2], the SARS-CoV-2 infection rate was 29.5% (active).

`C=CCNc1c(O)cc2c(O)c1C[C@@H](C)C[C@H](OC)[C@H](O)[C@@H](C)/C=C(\C)[C@H](OC(N)=O)[C@@H](OC)/C=C\C=C(/C)C(=O)N2` [retaspimycin] (10 µM) showed a morphology score in experiment [1] of -0.0349. Further, the SARS-CoV-2 infection rate in experiment [2] is 108% (inactive).

In the case of `C=C1CC[C@H](O)C/C1=C/C=C1\CCC[C@]2(C)[C@@H]([C@H](C)/C=C/[C@H](C)C(C)C)CC[C@@H]12` [ergocalciferol] (10 µM), the morphology score in experiment [1] was 0.0614. The SARS-CoV-2 infection rate in experiment [2] was 93.5% (inactive).

In turn, `CC(=O)NCCCCCC(=O)O` [acexamic-acid] (10 µM) gave a morphology score in experiment [1] of -0.0574. In addition, the SARS-CoV-2 infection rate in experiment [2] was 112% (inactive).

Regarding `N#Cc1nn(-c2c(Cl)cc(C(F)(F)F)cc2Cl)c(N)c1[S+]([O-])C(F)(F)F` (stereo not given) [fipronil] (10 µM), in experiment [1], the morphology score is 0.0672. Besides, the SARS-CoV-2 infection rate in experiment [2] is 102% (inactive).

As to `Oc1cc2c(cc1O)C(c1ccccc1)CNCC2` (stereo not given) (10 µM), in experiment [1], the morphology score was -0.34. Moreover, in experiment [2], the SARS-CoV-2 infection rate is 116% (inactive).

`CCC/N=C1\S/C(=C\c2ccc(OC[C@H](O)CO)c(Cl)c2)C(=O)N1c1ccccc1C` [ponesimod] (10 µM) returned a morphology score in experiment [1] of -0.2. Further, the SARS-CoV-2 infection rate in experiment [2] was 108% (inactive).
